This is part of a sample that, as a whole, favours compounds with a hit. Of some 79,000 tested, about 15% had one in any assay. A number with no mark means an inactive call. Activity calls are given as the source filed them. Cut-off read from the data, not from the text of the source: active = growth inhibition above about 70%; inactive = the rest.
Key:
[1] = NCI Yeast Anticancer Drug Screen. Data for the rad50 strain (AID 155);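 note: 0% = growth of vehicle-only cultures of the same strain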; conditions: S. cerevisiae rad50 strain growth inhibition; at 50.0 µM; active compounds read high
Outline: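 Vehicle-treated cultures provide the reference for the growth inhibition reported for compound-exposed, repair-deficient yeast.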

[2] = NCI Yeast Anticancer Drug Screen. Data for the mec2-1 strain (AID 157); conditions: S. cerevisiae mec2-1 strain, at 50.0 µM, active compounds read high
Outline: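 Readout is yeast growth inhibition, normalised to vehicle-treated controls, in the mec2-1 strain exposed to compound.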

[3] = NCI Yeast Anticancer Drug Screen. Data for the sgs1 mgt1 strain (AID 161);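 note: 0% = growth of cultures given vehicle only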; conditions: S. cerevisiae sgs1 mgt1 strain, at 50.0 µM, active compounds read high
Outline: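 This yeast growth screen uses a strain with defined DNA-repair lesions; compound-treated growth is compared with vehicle-treated growth.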

[4] = NCI Yeast Anticancer Drug Screen. Data for the cln2 rad14 strain (AID 165);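 note: 0% = growth equal to vehicle treated cultures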; conditions: S. cerevisiae cln2 rad14 strain, at 50.0 µM, active compounds read high
Outline: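 Relative to vehicle controls, growth inhibition of compound-treated cln2 rad14 yeast was recorded.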

[5] = NCI Yeast Anticancer Drug Screen. Data for the bub3 strain (AID 167); conditions: S. cerevisiae bub3 mutant strain, at 50.0 µM, active compounds read high
Outline: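 Mutant yeast screening strain plus compound; vehicle-treated cultures serve as the 0% inhibition reference.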

[6] = NCI Yeast Anticancer Drug Screen. Data for the mlh1 rad18 strain (AID 175); conditions: S. cerevisiae mlh1 rad18 strain growth inhibition; at 50.0 µM; active compounds read high
Outline: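 Test agents were incubated with a yeast strain of defined genotype (DNA damage repair defect). Inhibition of growth was derived by comparison with vehicle-exposed cultures.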

CCOC(=O)C1C(c2cc(OC)c(OC)c(OC)c2)c2cc3c(cc2OC1(C)OC)OCO3 (stereo not given)
growth inhibition [1]: 5.55% | growth inhibition [2]: 5.4% | growth inhibition [3]: -0.15% | growth inhibition [4]: -1.3% | growth inhibition [5]: -5.25% | growth inhibition [6]: 19.1%

CCC/C=N/NC(=O)CCCCCCCCCCCCCCCCC
growth inhibition [1]: 7.35% | growth inhibition [2]: 7.95% | growth inhibition [3]: 16.9% | growth inhibition [4]: -8.2% | growth inhibition [5]: 7.7% | growth inhibition [6]: 14.3%

O=C(O)CC(c1ccccc1Cl)C(CC(=O)O)c1ccccc1Cl (stereo not given)
growth inhibition [1]: 5.55% | growth inhibition [2]: -1.55% | growth inhibition [3]: -2.55% | growth inhibition [4]: 11.6% | growth inhibition [5]: -1.05% | growth inhibition [6]: 3.4%

O=c1[nH]nc(-c2ccc(Cl)cc2)[nH]1
growth inhibition [1]: 9.35% | growth inhibition [2]: -4.25% | growth inhibition [3]: -3.85% | growth inhibition [4]: -30.1% | growth inhibition [5]: -5.8% | growth inhibition [6]: -3.9%

CC[N+](C)(CC)Cc1ccccc1[N+](=O)[O-]
growth inhibition [1]: -32.8% | growth inhibition [2]: -47.3% | growth inhibition [3]: -25.9% | growth inhibition [4]: 2.85% | growth inhibition [5]: -38.8% | growth inhibition [6]: -28.6%

Cc1nc2sccc2c(=O)n1C
growth inhibition [1]: -4.5% | growth inhibition [2]: -3.6% | growth inhibition [3]: -0.9% | growth inhibition [4]: -4.1% | growth inhibition [5]: 0.2% | growth inhibition [6]: -4.35%

CN(C)c1noc2c1c(=O)n(C)c(=O)n2C
growth inhibition [1]: -27.8% | growth inhibition [2]: -9.95% | growth inhibition [3]: -11.6% | growth inhibition [4]: -12.1% | growth inhibition [5]: 2.6% | growth inhibition [6]: 14.8%

CC1(C)OC(=O)C=C(O)O1.CC1(C)OC(=O)C=C(O)O1.CCO.Oc1ccc2c(c1)CCC2.[Ti]
growth inhibition [1]: -15.7% | growth inhibition [2]: -13.5% | growth inhibition [3]: -29.1% | growth inhibition [4]: 20.4% | growth inhibition [5]: -5.05% | growth inhibition [6]: 6.75%

CC(C)N1C(=O)c2cccc3c(Br)ccc(c23)C1=O
growth inhibition [1]: 97.8% (active) | growth inhibition [2]: 99.3% (active) | growth inhibition [3]: 97.2% (active) | growth inhibition [4]: 98.4% (active) | growth inhibition [5]: 99.2% (active) | growth inhibition [6]: 98.5% (active)

COc1cccc(C2=NC(C(C)C)CO2)c1OC (stereo not given)
growth inhibition [1]: -11.3% | growth inhibition [2]: -16.4% | growth inhibition [3]: -15.8% | growth inhibition [4]: 19.9% | growth inhibition [5]: -8.35% | growth inhibition [6]: -4.35%

O=C(c1ccccc1)N1C(=S)N=C(Nc2ccccc2)C1=Nc1ccccc1
growth inhibition [1]: -15.8% | growth inhibition [2]: -27.1% | growth inhibition [3]: -9.8% | growth inhibition [4]: -30.3% | growth inhibition [5]: -20.9% | growth inhibition [6]: -35.9%

CSc1nc2c(nc(N)n2C2OCC(O)C(O)C2O)c(=O)[nH]1 (stereo not given)
growth inhibition [1]: -19.2% | growth inhibition [2]: -5.2% | growth inhibition [3]: -12.5% | growth inhibition [4]: -15% | growth inhibition [5]: -5.65% | growth inhibition [6]: -29.2%

BrCCCC1OCCO1
growth inhibition [1]: 93.8% (active) | growth inhibition [2]: 53% | growth inhibition [3]: 85.8% (active) | growth inhibition [4]: 43.5% | growth inhibition [5]: 73.4% (active) | growth inhibition [6]: 60.2%

Cc1cc(O)cc(C)c1Cl
growth inhibition [1]: 17.2% | growth inhibition [2]: -25.9% | growth inhibition [3]: 5.95% | growth inhibition [4]: -21.2% | growth inhibition [5]: 12.9% | growth inhibition [6]: 11.2%

Cc1ccc(Cl)cc1NS(=O)(=O)c1ccccc1
growth inhibition [1]: -4.35% | growth inhibition [2]: -31.1% | growth inhibition [3]: -2.8% | growth inhibition [4]: -14.3% | growth inhibition [5]: -22.8% | growth inhibition [6]: 5.55%

O=C(CCC(=O)Nc1cc(Cl)ccc1Cl)CC(=O)c1ccc([N+](=O)[O-])cc1
growth inhibition [1]: 10.1% | growth inhibition [2]: 28.9% | growth inhibition [3]: 4.35% | growth inhibition [4]: 13.8% | growth inhibition [5]: -2% | growth inhibition [6]: 40.4%

CC1(C)C2CC(c3ccccc3)C1/C(=C/O)C2=O (stereo not given)
growth inhibition [1]: -16.9% | growth inhibition [2]: -3.2% | growth inhibition [3]: 2.8% | growth inhibition [4]: 36.8% | growth inhibition [5]: -3.85% | growth inhibition [6]: -2.9%

COC[C@H]1C(=O)NCC(=O)N2N=CCC[C@H]2C(=O)N(O)[C@H](C)C(=O)O[C@@H](C(C)C)[C@H](NC(=O)[C@@](C)(O)[C@]2(O)CC[C@@H](CC(C)C)[C@H](C)O2)C(=O)N2NCCC[C@@H]2C(=O)N1O
growth inhibition [1]: 91.8% (active) | growth inhibition [2]: 93.6% (active) | growth inhibition [3]: 93.7% (active) | growth inhibition [4]: 91.2% (active) | growth inhibition [5]: 93.2% (active) | growth inhibition [6]: 92.1% (active)

O=C(O)C1CCN(Cc2oc(CO)cc(=O)c2O)C1 (stereo not given)
growth inhibition [1]: -31.6% | growth inhibition [2]: -19.7% | growth inhibition [3]: -19.2% | growth inhibition [4]: -1.4% | growth inhibition [5]: -24.4% | growth inhibition [6]: -2.75%

Cc1ccc2ccccc2c1CSc1nc(N)nc2c1ncn2CC(C)C
growth inhibition [1]: 37% | growth inhibition [2]: 23.6% | growth inhibition [3]: 30.7% | growth inhibition [4]: 25.6% | growth inhibition [5]: 12.9% | growth inhibition [6]: 46.5%

COc1ccc(S(=O)(=O)N(C)c2ccccc2)cc1
growth inhibition [1]: 2.9% | growth inhibition [2]: -56.8% | growth inhibition [3]: -20.6% | growth inhibition [4]: 13.3% | growth inhibition [5]: 19.1% | growth inhibition [6]: 3.5%

CN1CN(c2ccccc2)C2(CCN(c3nc4ccccc4s3)CC2)C1=O
growth inhibition [1]: -29.7% | growth inhibition [2]: -6.1% | growth inhibition [3]: -22.8% | growth inhibition [4]: -18.4% | growth inhibition [5]: 3.2% | growth inhibition [6]: -17.1%

[N-]=[N+]=Nc1cc(=O)n(-c2ccccc2)c(=O)n1-c1ccccc1
growth inhibition [1]: 9.5% | growth inhibition [2]: 8.75% | growth inhibition [3]: 13.3% | growth inhibition [4]: 21.6% | growth inhibition [5]: 10.3% | growth inhibition [6]: 32.2%

CC1=C(CCCO)/C(=N\O)CCC1
growth inhibition [1]: 3.75% | growth inhibition [2]: -1.75% | growth inhibition [3]: -3% | growth inhibition [4]: -30.4% | growth inhibition [5]: 17.5% | growth inhibition [6]: -28%

COc1cc(NS(=O)(=O)c2ccc(N)cc2)nc(OC)n1
growth inhibition [1]: -28.3% | growth inhibition [2]: -11.3% | growth inhibition [3]: -11.1% | growth inhibition [4]: -60.2% | growth inhibition [5]: -22.6% | growth inhibition [6]: -3.9%

CN(C)c1ccc(/C=C/c2nc3ccc(Cl)cc3[nH]2)cc1
growth inhibition [1]: -5.55% | growth inhibition [2]: 0.1% | growth inhibition [3]: -1.9% | growth inhibition [4]: 5.75% | growth inhibition [5]: -8.2% | growth inhibition [6]: -14.1%

Cc1nc(NCc2ccco2)nc(NCc2ccco2)c1[N+](=O)[O-]
growth inhibition [1]: -14.7% | growth inhibition [2]: -18.6% | growth inhibition [3]: -5.85% | growth inhibition [4]: -22.6% | growth inhibition [5]: 27.7% | growth inhibition [6]: -13.1%

CC(=O)NC1c2ccccc2C(C)(C)C12CCC1(CC2)OCCO1 (stereo not given)
growth inhibition [1]: -33.5% | growth inhibition [2]: -17.1% | growth inhibition [3]: -4.8% | growth inhibition [4]: 0.05% | growth inhibition [5]: -3.8% | growth inhibition [6]: -40.8%

O=C(COc1ccc(Cl)cc1)Nc1ccc(S(=O)(=O)O)c2ccccc12
growth inhibition [1]: 9% | growth inhibition [2]: 0.6% | growth inhibition [3]: -12.4% | growth inhibition [4]: -5% | growth inhibition [5]: 1.65% | growth inhibition [6]: 13.4%

CCOc1ccc2c(N=[N+]=[N-])cc(C)nc2c1
growth inhibition [1]: -46.1% | growth inhibition [2]: -11.2% | growth inhibition [3]: -18.2% | growth inhibition [4]: -67.8% | growth inhibition [5]: 5.3% | growth inhibition [6]: 5.45%

O=C(O)CCc1ccccc1-c1ccccc1C(=O)O
growth inhibition [1]: 4% | growth inhibition [2]: 1.45% | growth inhibition [3]: -2.45% | growth inhibition [4]: 8.8% | growth inhibition [5]: 0.35% | growth inhibition [6]: 31.4%

CCCCOCCOCCOC(=O)c1ccc(C)cc1
growth inhibition [1]: 3.9% | growth inhibition [2]: -11% | growth inhibition [3]: -13.8% | growth inhibition [4]: -49.9% | growth inhibition [5]: 46% | growth inhibition [6]: 11%

CC(C)=CCCC(C)(O)C1CC=C(C)CC1 (stereo not given)
growth inhibition [1]: 0.5% | growth inhibition [2]: -18.8% | growth inhibition [3]: -2.6% | growth inhibition [4]: 3.05% | growth inhibition [5]: -13.9% | growth inhibition [6]: -7.65%

C=CCOC(=O)/C=C\c1ccccc1OC
growth inhibition [1]: 23.9% | growth inhibition [2]: 6.45% | growth inhibition [3]: 16.6% | growth inhibition [4]: -39.9% | growth inhibition [5]: 14.8% | growth inhibition [6]: -3.3%

COc1ccc(C(C#N)NC23CC4CC(CC(C4)C2)C3)cc1OC (stereo not given)
growth inhibition [1]: -11.8% | growth inhibition [2]: -19.8% | growth inhibition [3]: -25.1% | growth inhibition [4]: -15.2% | growth inhibition [5]: -56.2% | growth inhibition [6]: -19.5%

OCC1(F)CC1(c1ccccc1)c1ccccc1 (stereo not given)
growth inhibition [1]: 0.45% | growth inhibition [2]: -2.85% | growth inhibition [3]: 7.45% | growth inhibition [4]: 12.7% | growth inhibition [5]: -13.4% | growth inhibition [6]: -22.6%

CSc1ncnc2ncn(C)c12
growth inhibition [1]: 11.9% | growth inhibition [2]: -2.6% | growth inhibition [3]: 4.4% | growth inhibition [4]: -9.95% | growth inhibition [5]: 3.25% | growth inhibition [6]: 1.75%

CCCCCC(=O)OCCOCCCC
growth inhibition [1]: 2.05% | growth inhibition [2]: 4% | growth inhibition [3]: -4.6% | growth inhibition [4]: -35.4% | growth inhibition [5]: 6.85% | growth inhibition [6]: 5.85%

CCN(CC)c1ccc(N=C2C=CC(=O)C(C)=C2)c(C)c1
growth inhibition [1]: -3.05% | growth inhibition [2]: -14.6% | growth inhibition [3]: -0.9% | growth inhibition [4]: -23.4% | growth inhibition [5]: 11.8% | growth inhibition [6]: 3.05%

CCN(CC)S(=O)(=O)c1ccc(S(C)(=O)=O)cc1
growth inhibition [1]: -19.8% | growth inhibition [2]: -10.9% | growth inhibition [3]: -8.05% | growth inhibition [4]: -60.1% | growth inhibition [5]: 8.35% | growth inhibition [6]: -14.2%
